A short description of assay [1]: A CellTox Green Cytotoxicity Assay to monitor cytotoxicity in HEK293 cells - 32 hour (AID 1224881). Also: nearly all actives have a fitted effect of over 40% in size. Also: potency is read from the fitted curve at half-maximal effect. The method, boiled down:
(§1)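 Fluorescence from a DNA-binding dye excluded by viable cells was measured repeatedly in the same HEK293 wells (600 cells/well) during continuous compound exposure at 37 C. Each assay gives one read point: 0, 8, 16, 24, 32 or 40 h.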

A short description of assay [2]: A CellTox Green Cytotoxicity Assay to monitor cytotoxicity in HepG2 cells - 0 hour (AID 1224882). Also: nearly all actives have a fitted effect of over 35% in size. The method, boiled down:
(§2)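 Real-time cytotoxicity: fluorescence of a cell-impermeant cyanine dye binding DNA of dead HepG2 cells, measured repeatedly (0–40 h) during compound exposure at 37 C. Cells seeded 600/well with reagent, dosed after 5 h.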

Assay [3] can be described thus: A CellTox Green Cytotoxicity Assay to monitor cytotoxicity in HepG2 cells - 32 hour (AID 1224883). Also: nearly all actives have a fitted effect of over 50% in size. Also: potency is read from the fitted curve at half-maximal effect. The gist of the method: as §2
Assay [4] in a line: A CellTox Green Cytotoxicity Assay to monitor cytotoxicity in HEK293 cells - 8 hour (AID 1224884). Also: nearly all actives have a fitted effect of over 35% in size. The gist of the method: as §1
The nature of assay [5]: qHTS RealTime-Glo MT Cell Viability Assay in HepG2 cells - 16 hour (AID 1224885). Also: nearly all actives have a fitted effect of over 50% in size. The gist of the method:
(§3)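 Tox21 10K library screened in qHTS format on HepG2 cells carrying RealTime-Glo reagents. Compounds were added after a 5 h preincubation, and the luminescent signal from continuous culture was measured repeatedly during 40 h treatment.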

A short description of assay [6]: qHTS RealTime-Glo MT Cell Viability Assay in HEK293 cells - 8 hour (AID 1224887). Also: top concentration of the series differs between compounds; nearly all actives have a fitted effect of over 50% in size. The method, boiled down:
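Luminescence, which tracks viable cell number through reduction of the prosubstrate to a NanoLuc substrate, was read over continuous 37 C culture. Cells (600/well) were premixed with reagent and rested 5 h before 23 nL of compound in DMSO was pinned.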

Assay [7] can be described thus: A CellTox Green Cytotoxicity Assay to monitor cytotoxicity in HEK293 cells - 16 hour (AID 1224888). Also: nearly all actives have a fitted effect of over 35% in size. The method, boiled down:
as §1

The nature of assay [8]: qHTS assay to identify small molecule antagonists of the estrogen receptor alpha (ER-alpha) signaling pathway using the BG1 cell line in the presence of 0.1 nM 17-beta-estradiol - cell viability counter screen (AID 1259241). Also: nearly all actives have a fitted effect of over 40% in size. The gist of the method:
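VM7Luc4E2, 4,000 cells/well, phenol red-free medium + 10% charcoal-stripped FBS; 24 hr plating; cpd + 0.1 nM E2 final, 22 hr 37C/5% CO2; CellTiter-Fluor 30 min, fluorescence.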
A general note: qHTS replaces the single test concentration by a dilution series.

A short description of assay [9]: qHTS assay to identify small molecule antagonists of the androgen receptor (AR) signaling pathway using the MDA cell line in the presence of 0.5 nM R1881 - cell viability counter screen (AID 1259242). Also: nearly all actives have a fitted effect of over 45% in size. The gist of the method: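 Live-cell protease activity was measured by CellTiter-Fluor fluorescence after 30 min. Before that, MDA-kb2 MMTV-luciferase cells had 16 hr at 37C without CO2, exposed to test compounds and 0.5 nM R1881 final.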

Assay [10] deals with Androgen receptor (Homo sapiens) (UniProt P10275). As to the kind of experiment: qHTS assay to identify small molecule antagonists of the androgen receptor (AR) signaling pathway using the MDA cell line in the presence of 0.5 nM R1881 (AID 1259243). Also: nearly all actives have a fitted effect of over 50% in size. The method, boiled down:
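Luminescent reporter readout (ONE-Glo, 30 min, room temperature) after 16 hr co-treatment of MDA-kb2 cells with test compounds and 0.5 nM R1881 final, at 37C without CO2. The MMTV-driven luciferase responds to both AR and GR.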

For assay [11], the target named is Estrogen receptor (Homo sapiens) (UniProt P03372). The assay can be described thus: qHTS assay to identify small molecule antagonists of the estrogen receptor alpha (ER-alpha) signaling pathway using the BG1 cell line in the presence of 0.1 nM 17-beta-estradiol (AID 1259244). Also: nearly all actives have a fitted effect of over 50% in size. The gist of the method: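 Luciferase luminescence (ONE-Glo, 30 min at room temperature) was read after 22 hr at 37C exposure to compounds plus 17beta-estradiol at 0.1 nM final. Cells were VM7Luc4E2 with endogenous ER-alpha and an ERE-driven luciferase, pre-cultured 5 days in hormone-depleted medium.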
Estrogen receptor (Homo sapiens), sequence (P03372 whole entry, looked up): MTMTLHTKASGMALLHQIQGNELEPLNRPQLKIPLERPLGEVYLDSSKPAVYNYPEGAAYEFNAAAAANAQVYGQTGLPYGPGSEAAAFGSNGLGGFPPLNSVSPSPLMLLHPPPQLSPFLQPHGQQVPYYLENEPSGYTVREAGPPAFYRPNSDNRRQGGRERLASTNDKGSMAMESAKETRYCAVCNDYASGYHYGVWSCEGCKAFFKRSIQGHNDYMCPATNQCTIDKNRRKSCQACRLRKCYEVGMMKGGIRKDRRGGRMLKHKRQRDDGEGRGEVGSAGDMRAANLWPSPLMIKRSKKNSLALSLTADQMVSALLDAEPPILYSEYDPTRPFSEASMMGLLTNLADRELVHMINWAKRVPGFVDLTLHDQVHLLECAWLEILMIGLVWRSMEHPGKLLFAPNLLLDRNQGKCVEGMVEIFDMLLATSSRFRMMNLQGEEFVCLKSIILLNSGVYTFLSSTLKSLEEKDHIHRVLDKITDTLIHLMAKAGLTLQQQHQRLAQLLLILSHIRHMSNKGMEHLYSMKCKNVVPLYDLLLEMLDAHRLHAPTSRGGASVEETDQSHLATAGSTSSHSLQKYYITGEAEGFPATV

Assay [12] is described as follows: qHTS assay to identify small molecule HDAC inhibitors (AID 1259364). Also: top concentration of the series differs between compounds; nearly all actives have a fitted effect of over 45% in size. The method, boiled down: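 Luminescence read after 30 min room-temperature HDAC-Glo incubation measures cellular class I/II HDAC activity. Compounds were applied for 2 hr at 37 C to HCT-116 wild-type cells seeded the day before.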
The nature of assay [13]: qHTS assay to identify small molecule HDAC inhibitors - cell viability counter screen (AID 1259365). The gist of the method: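 Luminescence from CellTiter-Glo, developed 30min at room temperature, reports viability of wild-type HCT-116 cells treated 2hr with compounds at 37 C and 5% CO2 after overnight plating.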
Assay [14] in a line: qHTS assay to identify small molecule agonists of the sonic hedgehog signaling (Shh) pathway - cell viability counter screen (AID 1259366). Also: nearly all actives have a fitted effect of over 50% in size. The method, boiled down: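 Cytotoxicity counter screen run in the same wells as the Shh reporter assay. NIH/3T3 cells carrying a Gli1 response element–driven luciferase were treated with DMSO-dissolved compounds for 24hr, and live-cell protease activity was measured with CellTiter-Fluor.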

Assay [15] is described as follows: qHTS assay to identify small molecule antagonists of the sonic hedgehog signaling (Shh) pathway - cell viability counter screen (AID 1259367). Also: nearly all actives have a fitted effect of over 55% in size. The gist of the method:
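Viability was read by CellTiter-Fluor fluorescence in the same wells, reagent added 23 hr into compound treatment and incubated 1 hr at 37C. The 3T3 Gli1-Luc reporter cells (2,000/well) received conditioned medium after compound and ran 24 hr.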

Assay [16] in a line: qHTS RealTime-Glo MT Cell Viability Assay in HepG2 cells - 0 hour (AID 1224889). Also: nearly all actives have a fitted effect of over 50% in size. The gist of the method: as §3
Assay [17] in a line: A CellTox Green Cytotoxicity Assay to monitor cytotoxicity in HepG2 cells - 8 hour (AID 1224890). Also: nearly all actives have a fitted effect of over 45% in size. The method, boiled down:
as §2

The nature of assay [18]: qHTS RealTime-Glo MT Cell Viability Assay in HEK293 cells - 24 hour (AID 1224886). The gist of the method:
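Luminescence generated by NanoLuc from substrate produced by living HEK293 cells served as the viability signal. Each value reflects the reading at its stated time point during continuous 40 h compound exposure at 37 C.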

Assay [19] is described as follows: qHTS assay to identify small molecule phospholipidosis (PLD) inducers (AID 1259344; active = well fitted curve in the direction sought with a large enough effect; an effect the other way counts as inactive or inconclusive). The gist of the method: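 Phospholipid accumulation was scored by imaging: fixed, Hoechst-counterstained HepG2 cells stained with LipidTOX Red after 24 h compound exposure at 37 C. Read-outs were pit count and pit intensity per well or per cell, with amiodarone and DMSO controls.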

Each structure is given as a SMILES string. Inconclusive results are not listed. Some compounds were tested as several samples or in several runs, with calls that do not always agree. The source made the active and inactive calls. Unless noted, calls follow the shape of the dose curve; as a rule, active = well fitted curve in the direction sought with a large enough effect in the repeat runs; inconclusive = weak or mixed curves; inactive = no such curve, though single readings can be large; an effect the other way counts as inactive or inconclusive.
% is scaled to controls: 0 for no effect and ±100 for the full control effect.

Androgen receptor (Homo sapiens), sequence (P10275 whole entry, looked up): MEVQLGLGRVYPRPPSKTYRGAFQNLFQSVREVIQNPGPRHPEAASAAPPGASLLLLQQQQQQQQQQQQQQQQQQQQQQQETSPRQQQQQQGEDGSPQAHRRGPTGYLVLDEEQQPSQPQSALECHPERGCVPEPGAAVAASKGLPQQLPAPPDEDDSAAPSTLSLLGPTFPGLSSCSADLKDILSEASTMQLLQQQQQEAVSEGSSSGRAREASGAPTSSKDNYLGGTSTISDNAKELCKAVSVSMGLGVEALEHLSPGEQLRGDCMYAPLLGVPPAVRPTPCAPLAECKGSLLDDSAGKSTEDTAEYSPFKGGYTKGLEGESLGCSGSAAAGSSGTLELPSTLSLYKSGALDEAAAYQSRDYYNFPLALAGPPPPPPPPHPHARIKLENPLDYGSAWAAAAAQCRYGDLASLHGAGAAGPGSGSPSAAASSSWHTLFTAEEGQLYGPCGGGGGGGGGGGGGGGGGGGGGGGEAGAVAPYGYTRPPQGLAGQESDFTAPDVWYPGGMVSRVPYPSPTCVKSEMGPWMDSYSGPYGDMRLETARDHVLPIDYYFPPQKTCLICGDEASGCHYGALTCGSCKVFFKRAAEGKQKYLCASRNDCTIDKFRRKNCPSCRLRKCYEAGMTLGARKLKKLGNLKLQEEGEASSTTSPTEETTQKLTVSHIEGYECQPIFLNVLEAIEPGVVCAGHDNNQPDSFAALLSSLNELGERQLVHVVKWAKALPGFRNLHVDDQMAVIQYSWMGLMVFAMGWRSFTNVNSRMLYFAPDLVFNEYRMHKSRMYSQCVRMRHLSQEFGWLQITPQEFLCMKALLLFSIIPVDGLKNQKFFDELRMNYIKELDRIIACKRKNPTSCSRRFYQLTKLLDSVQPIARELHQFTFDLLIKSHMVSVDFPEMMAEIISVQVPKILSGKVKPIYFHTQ

Turning to `O=C(c1ccccc1)C1CCCCC1`, the results for the Potency in assay [1] and in assay [3] were 24.5 µM (active) and 49 µM (active), respectively. Moreover, the Potency entry in assay [2], in assay [4], in assay [5], in assay [6], in assay [7] and in assay [9] was “inactive” each time. The Potency entry in assay [10], in assay [12], in assay [14] and in [15] was “inactive” throughout. Besides, the outcome in assay [8], in assay [11] and in assay [13] was inactive.
In the case of `CCCCCCCCCCCCCC=O`, the cytotoxicity increase is -0.0239% [at 6.97 µM] (inactive) in [1], -1.61% [at 6.97 µM] (inactive) in assay [4] and 5.89% [at 6.97 µM] (inactive) in [17]. For the same compound, the cytotoxicity in assay [2] is 11.5% [at 6.97 µM] (inactive). The activity change, negative = cytotoxic in assay [5] is 0.224% [at 6.97 µM] (inactive). Further, the activity change, negative = cytotoxicity in assay [6] was 2.94% [at 6.97 µM] (inactive); in assay [16], 15.5% [at 6.97 µM] (inactive); in assay [8] it was 4.83% [at 8.39 µM] (inactive); in assay [13], 1.26% [at 8.39 µM] (inactive). In addition, the activity change in assay [7] was -6.87% [at 6.97 µM, stronger effect = higher value] (inactive). Moreover, the viability change, negative = cytotoxic in assay [9] is -0.255% [at 8.39 µM] (inactive); in assay [14] it was 5.21% [at 8.39 µM] (inactive); in [15] it was 0.0972% [at 8.39 µM] (inactive). In addition, the activity change, negative = inhibition in [11] was 5.09% [at 8.39 µM] (inactive); in assay [12], -0.0684% [at 8.39 µM] (inactive).
Regarding `CC(=O)OCC(CCn1cnc2cnc(N)nc21)COC(C)=O`, the Potency entry in assay [1], in [2], in [3], in assay [4], in [5] and in assay [18] was “inactive” throughout. For the same compound, the Potency result in assay [6], in assay [7], in assay [17], in [9], in assay [10] and in assay [19] was “inactive” in each case. Further, the Potency result in assay [12], in assay [14] and in assay [15] was “inactive” in each case. Further, the result in assay [8], in assay [11] and in [13] was inactive.
Regarding `OC(CCN1CCCCC1)(c1ccccc1)C1CC2C=CC1C2` (centres undefined), the Potency result in assay [1], in assay [2], in [4], in assay [5], in [18] and in assay [6] was “inactive” each time. Also, the Potency entry in [7], in assay [16], in assay [17], in assay [9], in assay [12] and in [15] was “inactive” throughout. Besides, the result in assay [8], in [11] and in [13] was inactive.
Turning to `Nc1nc2c(ncn2COC(CO)CO)c(=O)[nH]1`, the Potency result in assay [1], in assay [2], in [3], in [4], in assay [7] and in assay [17] was “inactive” each time. The Potency entry in assay [9], in assay [19], in assay [12], in assay [14] and in assay [15] was “inactive” in each case. Also, the result in assay [8], in [11] and in assay [13] was inactive.
As for `CCCCOCCOCCOCc1cc2c(cc1CCC)OCO2`, the Potency result in assay [1], in assay [2], in [4], in assay [5], in [6] and in assay [7] was “inactive” in each case. Moreover, the Potency result in [16], in assay [17], in [9], in assay [10], in [19] and in assay [12] was “inactive” each time. Besides, the Potency result in assay [14] and in [15] was “inactive” each time. The Potency in assay [3] was 22.1 µM (active) and inactive. Besides, the outcome in assay [8] and in assay [13] was inactive.

Source of the values: PubChem BioAssay (Tox21).
